PubChem BioAssay AID463173 (ICCB-Longwood Screening Facility, Harvard Medical School, 2010)
Among all 52,000 compounds or so, about 4,300 (8.3%) were called active. The sample holds actives, similar compounds and a random draw of the others, so the mix is not that of the screen. Cut-off read from the data, not from the text of the source: active = survival mostly below about 52% (no sharp cut-off); inactive = mostly above about 56%.

test system: DeltatarO mutant; experiment: growth inhibition of S. aureus wild type versus tarO mutant, primary screen, teichoic acid synthesis inhibitors, RN4220, OD600 (AID 463173); conditions: OD600, 18 h, active compounds read low, screened at 18.75 µg/mL (by protocol)

SMILES	survival
CCn1cc(C(=O)NCc2ccc(C)cc2)c(=O)c2cc(S(=O)(=O)N(C)C3CCCCC3)ccc21	75% (inactive)
N#C/C(=C\C1CC=CCC1)c1nc2ccccc2[nH]1 (centres undefined)	86% (inactive)
Cc1ccc(C(=O)c2oc3ccccc3c2NC(=O)C(C)Oc2ccccc2Cl)cc1 (centres undefined)	40% (active)
CCN(CC)S(=O)(=O)c1ccc2c(c1)N(CC(=O)N1CCN(c3ccc(F)cc3)CC1)C(=O)CO2	94% (inactive)
COc1ccc(NC(=O)CCN2CCN(c3cccc(Cl)c3)CC2)cc1	67% (inactive)
COc1ccc(NS(=O)(=O)c2ccc(NS(=O)(=O)c3ccc4c(c3)OCCO4)cc2)cc1	116% (inactive)
COc1ccc(S(=O)(=O)N2CCN(c3ccccc3OC)CC2)cc1-c1noc(C)n1	110% (inactive)
COc1cccc(NC(=O)c2sc3nc(C)c(C(=O)Nc4ccc(C)cc4C)c(-c4ccc(C)o4)c3c2N)c1	39% (active)
Cc1ccc(-c2nc3ccccn3c2Nc2ccc3c(c2)OCO3)cc1	73% (inactive)
O=C(c1cc2ccccc2oc1=O)N(Cc1ccc2c(c1)OCO2)CC1CCCO1 (centres undefined)	42% (active)
Cn1c(C(=O)NCCc2ccccc2)cc2cc(S(=O)(=O)N3CCCCC3)ccc21	94% (inactive)
Cc1ccc(O)c(-c2n[nH]c3c2C(c2ccc(F)cc2)N(Cc2ccco2)C3=O)c1 (centres undefined)	2% (active)
CCN(CC)CCN(C(=O)c1ccco1)c1nc2c(C)c(C)ccc2s1	77% (inactive)
CCCCOc1cccc(C(=O)Nc2ccc3oc(-c4cccnc4)nc3c2)c1	46% (active)
Cc1cc(C)c2nc(NCCNC(=O)C3CCCCC3)c(C#N)cc2c1	93% (inactive)
CCOC(=O)c1c(NC(=O)c2ccccc2C)sc2c1CCCC2	12% (active)
O=C(CCC1N=C2c3ccccc3N=C(SCc3ccc(F)cc3)N2C1=O)NCc1cccs1 (centres undefined)	135% (inactive)
COc1ccc(OC)c(-n2c(=O)[nH]c3cc(C(=O)NCCc4ccc(OC)c(OC)c4)ccc3c2=O)c1	76% (inactive)
COc1ccc(CN(Cc2ccco2)C(=O)COc2ccccc2Cl)cc1	51% (inactive)
O=c1[nH]c(-c2ccc(S(=O)(=O)N3CCCC3)cc2)nc2sc3c(c12)CCCC3	120% (inactive)

SMILES	survival
Cc1nn(Cc2ccc(Cl)c(Cl)c2)c(C)c1NC(=O)c1noc2c1CCc1ccccc1-2	46% (active)
CCC1Oc2ccccc2N(CC(=O)NCCc2ccc(OC)c(OC)c2)C1=O (centres undefined)	115% (inactive)
CCOC(=O)c1c(NC(=O)CCCOc2ccccc2C)sc2c1CCC(C)C2 (centres undefined)	16% (active)
COc1cccc(C(=O)NCC(c2ccc3c(c2)OCO3)N2CCN(C)CC2)c1 (centres undefined)	112% (inactive)
COc1ccc(CCNC(=O)CCCn2c(=O)c3ccccc3n(Cc3ccccc3C)c2=O)cc1OC	85% (inactive)
CCOc1ccc(-c2noc(CSc3nnc(-c4ccccc4)n3-c3ccccc3)n2)cc1	66% (inactive)
COc1ccc(OC)c(CNS(=O)(=O)c2ccc(-c3cc(C(F)(F)F)on3)s2)c1	-4% (active)
COc1ccc(OC)c(CCNC(=O)CCCn2c(=O)c3cccn3c3ccc(F)cc32)c1	88% (inactive)
COc1cc(C(CC(=O)NCCC(C)C)N2Cc3ccccc3C2=O)cc(OC)c1OC (centres undefined)	94% (inactive)
COc1ccc(-c2nc3ccccc3s2)cc1NC(=O)COc1ccc(C)cc1	129% (inactive)
COc1ccc(CN(Cc2ccco2)c2cnc(S(C)(=O)=O)nc2C(=O)Nc2ccc(C)cc2C)cc1	48% (inactive)
Cc1ccc(-n2ncc3c(N4CCCCCC4)ncnc32)cc1Cl	102% (inactive)
Cc1ccc(NC(=O)Cn2nc(N3CCN(c4ccccc4)CC3)ccc2=O)cc1F	83% (inactive)
Cc1ccc(N2CCN(C(=O)c3ccc4c(Cl)c5c(nc4c3)CCCC5)CC2)c(C)c1	88% (inactive)
O=C(c1cccn1-c1nnc(N2CCCC2)s1)N1CCN(c2ccc(F)cc2)CC1	118% (inactive)
Cc1cccc(-n2c3c(cc(-c4nc(-c5ccc(Cl)cc5)cs4)c2=O)C(=O)CC(C)(C)C3)c1	62% (active)
Cc1c(C(=O)Nc2ccccc2Cl)sc2ncnc(N(C)C3CCCCC3)c12	92% (inactive)
CSc1nc(Nc2ccc(C)cc2C)cc(-c2ccccc2)n1	51% (inactive)
Cc1cccc(NC(=O)Cn2cc(C(=O)c3ccco3)c3ccccc32)c1C	55% (inactive)
O=C(NCc1ccccc1)c1ccccc1C(=O)c1ncc[nH]1	91% (inactive)

SMILES	survival
CNC(=O)c1c(NC(=O)/C=C/c2ccccc2)sc2c1CCC2	87% (inactive)
COc1ccc(Nc2nnc(-c3ccc(C)c(S(N)(=O)=O)c3)c3ccccc23)cc1	70% (inactive)
Cc1ccc(CN(C(=O)COc2ccc(Br)cc2)c2ccccn2)o1	62% (inactive)
CCCCOC(=O)c1ccc(Nc2nc3ccccc3c3nnc(C)n23)cc1	25% (active)
Cc1ccc(N2CCN(S(=O)(=O)c3ccc4[nH]c5c(c4c3)CCCCC5)CC2)c(C)c1	102% (inactive)
CCN(Cc1ccccc1)C(=O)Cn1c(=O)cc(C)c2c(C)nn(-c3cccc(F)c3)c21	72% (inactive)
COc1ccccc1N1CCN(c2ncnc3c2cnn3-c2cc(Cl)ccc2C)CC1	124% (inactive)
COc1ccccc1N1CCN(C(=O)c2c3c(nc4ccccc24)C(=O)N(C2CCCCC2)C3)CC1	94% (inactive)
CCN(C(=O)c1cccs1)c1nnc(-c2cccc(C)c2)s1	93% (inactive)
O=C(CN1CCCN(Cc2ccccc2Cl)S1(=O)=O)Nc1ccc2c(c1)OCCO2	67% (inactive)
CC(C)c1cnc2c(c1SCC(=O)NCc1ccccc1)c(=O)n(C)c(=O)n2C	77% (inactive)
Cc1cccc(C(=O)Nc2nnc(S(=O)(=O)N(C)Cc3ccco3)s2)c1	25% (active)
COc1ccccc1NC(=O)C1=C(C)Nc2nc(SCc3ccccc3Cl)nn2C1c1ccccn1 (centres undefined)	171% (inactive)
CCN(CC)CCNC(=O)c1c2c(nc3ccccc13)C(=O)N(C1CCCCC1)C2	94% (inactive)
Cc1[nH]n2c(=O)cc(-c3ccccc3Cl)nc2c1-c1ccccc1	-3% (active)
CC1=C(C(=O)Nc2ccccc2)C(c2cccn2C)n2ncnc2N1 (centres undefined)	95% (inactive)
COc1ccc(CCNC(=O)c2cc3c(=O)n4cccc(C)c4nc3n2C)cc1	67% (inactive)
CCN1CCN(CCCNC(=O)c2cc3c(s2)-c2ccccc2OC3)CC1	88% (inactive)
Cc1ccc(OCc2ccc(-c3nc(C#N)c(NCc4cccnc4)o3)o2)cc1	51% (inactive)
